Sampled rows, rich in hits. Any-hit rate of the full collection: about 10%.
12-hLO inh – qHTS Assay for Inhibitors of 12-hLO (12-human lipoxygenase). Polyunsaturated fatty acid lipoxygenase ALOX12 (Homo sapiens), P18054. purified 12-hLO, xylenol orange hydroperoxide absorbance. Potency, µM (doses to about 57.1 µM), for inactives: at the highest dose activity change, negative = inhibition, usual class: inhibitors. 0.12% of 150,000 active. AID 1452, 2008; active = well fitted inhibition curve with a large enough effect; inconclusive = small, poorly fitted or top-dose-only effect; also: potency is read from the fitted curve at half-maximal effect; nearly all actives have a fitted effect of over 55% in size
Target sequence (P18054 whole entry, looked up): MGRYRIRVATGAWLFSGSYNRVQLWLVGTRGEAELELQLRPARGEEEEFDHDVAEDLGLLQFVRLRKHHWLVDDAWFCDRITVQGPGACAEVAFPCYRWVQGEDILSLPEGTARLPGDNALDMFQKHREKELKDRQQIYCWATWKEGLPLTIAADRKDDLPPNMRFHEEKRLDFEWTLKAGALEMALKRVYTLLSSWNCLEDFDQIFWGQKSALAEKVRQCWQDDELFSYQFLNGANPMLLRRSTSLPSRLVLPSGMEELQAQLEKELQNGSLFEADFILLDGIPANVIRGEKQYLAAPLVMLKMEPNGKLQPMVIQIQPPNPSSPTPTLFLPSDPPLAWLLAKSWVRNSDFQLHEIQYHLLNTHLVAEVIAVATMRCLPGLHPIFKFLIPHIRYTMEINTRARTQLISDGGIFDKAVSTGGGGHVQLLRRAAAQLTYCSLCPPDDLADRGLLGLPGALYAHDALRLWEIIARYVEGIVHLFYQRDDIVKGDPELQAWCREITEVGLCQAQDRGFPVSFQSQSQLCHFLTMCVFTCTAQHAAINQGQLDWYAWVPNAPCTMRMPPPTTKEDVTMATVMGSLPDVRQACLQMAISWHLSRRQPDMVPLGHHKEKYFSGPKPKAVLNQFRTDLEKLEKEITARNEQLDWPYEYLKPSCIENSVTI
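150 nM 12hLO, 25 mM Hepes pH 7.0 + 0.01% Triton X-100; cpd preinc 15 min RT; 40 uM arachidonic acid, 30 min RT; Fe-XO 30 min; A573/A405 ratio as read-out.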
ALDH1A1 inh – qHTS Assay for Inhibitors of Aldehyde Dehydrogenase 1 (ALDH1A1). Purified ALDH1A1, NADH fluorescence, propionaldehyde substrate. Potency, µM (titrated, usually from 75.3 µM), for the others: top-dose activity, negative = inhibition, hits mostly inhibitors. 7.3% of 220,000 active;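 also: potency is read from the fitted curve at half-maximal effect; plate controls were no enzyme wells and a reference inhibitor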
Lamin A splicing – qHTS Assay for Modulators of Lamin A Splicing. HeLa LMNA splicing GFP/RFP minigene ratio, 48 h. Potency, µM (top dose mostly 46.1 µM), inactives show at the highest dose ratio change, negative = inhibition, actives largely listed as inhibitors. 0.01% of 200,000 active. AID 1487, 2009; active = well fitted inhibition curve with a large enough effect in the signal ratio, with a control signal flat, not every such curve was filed as active; inconclusive = small, poorly fitted or top-dose-only effect, or effect the other way, or a change in a side signal; the % refers to the signal ratio; also: potency is read from the fitted curve at half-maximal effect
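S3 HeLa stable clones carrying a lamin A-EGFP splicing minigene plus DsRed2 were seeded at 600 cells/well in Opti-MEM with 2% FBS, pin-dosed and incubated 48 h at 37°C. Acumen cytometry (488 nm) gave the GFP/RFP total-intensity ratio.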
HPGD inh – qHTS Assay for Inhibitors of HPGD (15-Hydroxyprostaglandin Dehydrogenase) | Potency, µM, inactives show at the top dose activity change, negative = inhibition, actives largely listed as inhibitors | 15-hydroxyprostaglandin dehydrogenase [NAD(+)] (Homo sapiens), P15428 | 4.3% of 150,000 active | purified HPGD, NADH fluorescence kinetic, PGE2 substrate; also: potency is read from the fitted curve at half-maximal effect
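NADH formation kinetics: reaction with 30 uM PGE2 and 1 mM NAD+ (final), 20 nM enzyme, Tris-HCl pH 8 with Tween 20, after 15 min compound preincubation at room temperature. Fluorescence change, last versus first of five reads.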
PNC inhibitor – High Content Assay for Compounds that inhibit the Assembly of the Perinucleolar Compartment. PC3M PTB-GFP, PNC prevalence imaging, 16 h; hits give low values. activity change (PNC), negative = inhibition, % at 10 µM. 3.1% of 140,000 active. AID 2417, 2010;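 active = readout at or below -70, meaning at least 70% loss of cells showing the perinucleolar compartment, a nuclear body marking cancer cells; inconclusive = readout between -30 and a set limit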;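 also: plate controls were DMSO wells for no effect and camptothecin positive control wells for full effect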
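Compounds are pinned in duplicate onto adhered PC3M cells stably expressing GFP-tagged PTB and incubated 16 h at 37 C. Cells are then fixed, nuclei stained with Hoechst, and PNC-positive cells counted.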
Active calls of the source: *; [ ] = another dose, or the depositor's remark. Unless noted, calls follow the shape of the dose curve; as a rule, active = well fitted inhibition curve with a large enough effect (not every such curve was filed as active); inconclusive = small, poorly fitted or top-dose-only effect, or another doubt; inactive = no such curve, though single readings can be large or run the other way. Unless noted, % is scaled to controls: 0 for no effect and ±100 for the full control effect.

CCNc1ncc2nc(C)c(=O)n(CCOC)c2n1 was read as ALDH1A1 inh inconclusive and Lamin A splicing -8%.
O=C(CN(C(=O)CNC(=O)c1ccco1)c1ccc2c(c1)OCO2)NC1CCCCC1 was read as 12-hLO inh -4%, ALDH1A1 inh inconclusive, Lamin A splicing 9%, HPGD inh -4% and PNC inhibitor 8.
Screening CC(=O)N1CCN(c2ccc(NC(=O)c3ccccc3Br)cc2Cl)CC1 returned 12-hLO inh 1%, ALDH1A1 inh inconclusive, Lamin A splicing -2%, HPGD inh 16µM* and PNC inhibitor inconclusive.
`COC(=O)c1ccc(NC(=O)Cn2c(-c3nonc3N)nc3ccccc32)cc1` gave ALDH1A1 inh -10%.
Screening O=C(c1ccncc1)N1CCC2(CCN(Cc3ccncc3)CC2)CC1 returned 12-hLO inh 1%, ALDH1A1 inh -8% and HPGD inh -3%.
For NC(=O)[C@@H]1CCNc2c(I)cc([N+](=O)[O-])cc2C(=O)N[C@@H](CO)C(=O)N[C@@H](Cc2ccc(O)cc2)C(=O)N1 the results were 12-hLO inh -25%, ALDH1A1 inh -6%, Lamin A splicing 3%, HPGD inh -17% and PNC inhibitor 12.
CC(C)NC[C@@H](O)COc1ccccc1-n1cccc1 was read as 12-hLO inh 2%, ALDH1A1 inh -2% and HPGD inh 1%.
`CC(=O)Nc1cc(NC(=O)CCCC(=O)O)ccc1Cl` gave 12-hLO inh -3%, ALDH1A1 inh -5%, Lamin A splicing 16%, HPGD inh -6% and PNC inhibitor inconclusive.
Cc1c(C(=O)N(C)C2CCCCC2)sc2nc3ccc(N)cc3n12 was read as 12-hLO inh 1%[0.00818 µM], ALDH1A1 inh inconclusive and HPGD inh 8.9µM*.
`COc1cc(/C=C2\SC(=S)N(CC(=O)Nc3ccccn3)C2=O)cc(OC)c1OC` gave 12-hLO inh -2%, ALDH1A1 inh inconclusive, Lamin A splicing -29%, HPGD inh -13% and PNC inhibitor -6.
O=C(CSc1nnc2[nH]c(=O)cc(-c3ccccc3)n12)Nc1ccc(OC(F)(F)F)cc1 was read as Lamin A splicing 23%[46 µM].
For CCCCNC(=O)c1ccc2nc(-c3ccco3)c(-c3ccco3)nc2c1 the results were 12-hLO inh -6%, ALDH1A1 inh 5µM*, Lamin A splicing -2%, HPGD inh 25µM* and PNC inhibitor inconclusive.
Screening O=Cc1cccn1-c1ncc(Br)cn1 returned ALDH1A1 inh inconclusive and Lamin A splicing 0%[46 µM].
For CCc1nn2cc(C(=O)c3cc(Cl)ccc3O)cnc2c1-c1ccc(F)cc1 the results were 12-hLO inh 0%, ALDH1A1 inh -8%, Lamin A splicing inconclusive, HPGD inh 16µM* and PNC inhibitor -21.
Screening O=[N+]([O-])c1cnc(N2CCCCC2)c([N+](=O)[O-])c1 returned 12-hLO inh 5%, ALDH1A1 inh 18µM*, Lamin A splicing -8%, HPGD inh -24% and PNC inhibitor inconclusive.
`CC(C)(C)N1CC(c2nc3ccccc3n2CCOc2ccccc2)CC1=O` (configuration not stated) gave 12-hLO inh 1%, ALDH1A1 inh 3.2µM*, Lamin A splicing 4%, HPGD inh -7% and PNC inhibitor 20.
Cc1cc(/C=C2/NC(=S)NC2=O)c(C)n1-c1cccnc1 was read as ALDH1A1 inh -4% and Lamin A splicing -27%[46 µM].
Screening COc1ccc(C2C(C(=O)c3sc(C)nc3C)=C(O)C(=O)N2CCN(C)C)cc1OC (configuration not stated) returned 12-hLO inh 0%, ALDH1A1 inh inconclusive, Lamin A splicing 7%, HPGD inh -11% and PNC inhibitor -122*.
Cc1cc(N2CCN(C/C=C/c3ccccc3)CC2)n2ncnc2n1 was read as 12-hLO inh 3%, ALDH1A1 inh 2%, Lamin A splicing inconclusive, HPGD inh 28µM* and PNC inhibitor -4.
Screening COc1ccccc1N(C1=NCCCS1)S(=O)(=O)c1ccc(C(C)(C)C)cc1 returned ALDH1A1 inh 0.22µM* and Lamin A splicing 6%[46 µM].
